From PubChem BioAssay
Hits are enriched below; roughly 0.43% of the tested compounds scored in any of these assays.
N370S GC mod: inhibitors or activators of N370S glucocerebrosidase for Gaucher disease; P04062; N370S GC spleen homogenate, 4MU-glucoside fluorescence; Potency, µM (series often up to 59.4 µM), without a hit: at the highest dose activity change, negative = inhibition, actives largely listed as inhibitors; 0.092% of 330,000 active;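 further: potency means the concentration at half of the fitted maximal effect; 0% = full enzyme activity and -100% = no enzyme basal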
GAA spleen mod: inhibitors or activators of human alpha-glucosidase in spleen homogenate. Potency, µM (top dose mostly 79.9 µM), inactives show at the top dose activity change, negative = inhibition, actives largely listed as inhibitors. AID 2112. 0.006% of 240,000 active. P10253. human spleen homogenate, 4-MU-alpha-glucoside fluorescence;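 further: potency means the concentration at half of the fitted maximal effect; 0% = enzyme with vehicle and -100% = no enzyme basal signal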
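AC50 values come from Hill-equation fits of concentration-response data, normalized to no-enzyme and full-activity controls. Enzyme source: 1 ug human spleen homogenate; 1 mM fluorogenic 4-MU glucoside, pH 5.0 citrate buffer, 37 C, 40 min.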
GAA inh: alpha-glucosidase (human) inhibition. purified human GAA, 4-MU-alpha-glucoside fluorescence. Potency, µM (series often up to 76.9 µM), inactives show top-dose activity change, negative = inhibition, usual class: inhibitors. 0.005% of 200,000 active. AID 1466;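 further: potency means the concentration at half of the fitted maximal effect; plate controls were uninhibited enzyme wells for no effect and no-enzyme background for full effect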
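Fluorogenic assay: 4 nM human alpha-glucosidase with 400 uM 4-methylumbelliferyl-alpha-D-pyranoside in 50 mM citrate/phosphate, 0.005% Tween-20, pH 5.0, 20 min at room temperature. Compounds tested up to 77 uM; AC50 from Hill fits.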
GAA glycogen: GAA glycogen-cleavage inhibition or activation. P10253. recombinant GAA, glycogen substrate, Amplex Red glucose oxidase fluorescence. Potency, µM (highest dose often 76.4 µM), for the others: top-dose activity change, negative = inhibition, usual class: inhibitors. 0.38% of 300,000 active. AID 2100;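 further: potency means the concentration at half of the fitted maximal effect; 0% = full enzyme reaction and -100% = no-enzyme basal signal; the screen sought inhibitors and activators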
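Natural-substrate format: glycogen cleavage by 4 nM human enzyme, glucose read by Amplex Red coupling (Ex 573, Em 610 nm). Normalized to enzyme and no-enzyme controls.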
GLA inh pH 4.5: blocks human alpha-galactosidase A at pH 4.5; P06280; purified enzyme, 4-MU-alpha-Gal fluorescence, pH 4.5; activity change, negative = inhibition, % at 105 µM; 230,000 tested, under 10 active;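 further: 0% = full activity with enzyme and -100% = basal without enzyme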
Target sequence (P06280 whole entry, looked up): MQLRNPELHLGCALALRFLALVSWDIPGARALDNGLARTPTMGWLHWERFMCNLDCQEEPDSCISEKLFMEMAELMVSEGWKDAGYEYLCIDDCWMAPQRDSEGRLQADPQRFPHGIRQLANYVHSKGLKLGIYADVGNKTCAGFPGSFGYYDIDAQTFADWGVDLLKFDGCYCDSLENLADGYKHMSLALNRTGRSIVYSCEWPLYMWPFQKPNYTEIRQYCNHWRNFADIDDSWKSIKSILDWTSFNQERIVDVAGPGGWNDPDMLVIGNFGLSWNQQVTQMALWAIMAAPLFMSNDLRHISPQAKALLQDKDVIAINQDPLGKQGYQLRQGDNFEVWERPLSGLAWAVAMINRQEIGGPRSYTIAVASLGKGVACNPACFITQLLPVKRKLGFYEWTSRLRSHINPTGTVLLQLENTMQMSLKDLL
aGal spleen mod: inhibits or activates alpha-galactosidase in human spleen homogenate | P06280 | human spleen homogenate, 4MU-alpha-Gal fluorescence, 40 min | Potency, µM (highest dose often 80 µM), inactives show at the top dose activity change, negative = inhibition, most hits filed as inhibitors | 0.008% of 240,000 active | AID 2107;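 further: potency means the concentration at half of the fitted maximal effect; 0% = enzyme with vehicle and -100% = no enzyme basal signal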
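Fluorogenic readout (Ex 365/Em 440 nm) of 4-methylumbelliferone released from 1 mM 4-MU-alpha-galactoside by spleen homogenate, 40 min at 37C, pH 5.0. Data normalized to no-enzyme and enzyme controls; Hill-equation AC50 from compound titrations.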
An asterisk follows results filed as active; ? = inconclusive; nt = not tested or not shown; [ ] = another dose, or the depositor's remark. The call rests on the fitted dose curve; in most records, active means well fitted curve in the direction sought with a large enough effect; inconclusive means small, poorly fitted or top-dose-only effect, or another doubt; inactive means no such curve, though single readings can be large; an effect the other way counts as inactive or inconclusive.

SMILES	N370S GC mod	GAA spleen mod	GAA inh	GAA glycogen	GLA inh pH 4.5	aGal spleen mod
COc1ccc(Cl)cc1NC(=O)CSc1nc(-c2ccco2)cc(C(F)(F)F)n1	nt	nt	nt	13.5%[76.3 µM]	nt	nt
O=C(NCc1ccccn1)C(=O)NN=C1CCCCCCC1	9.4%	1.6%	-7.7%	31.6µM*	-5.5[21.1 µM]	2.4%
COc1ccc(C2SCC(=O)N2CCc2ccc(OC)c(OC)c2)cc1 (configuration not stated)	-12.6%	6.8%	1.2%	5.62µM*	?	5.4%
c1ccc(CNc2nc(-c3cccs3)nc3ccccc23)nc1	-29.0%	-2.9%	3.6%	3.8%	-5.2	-14.3%
Cc1cc(C)cc(N(CC(=O)Nc2ccc(Br)cc2)S(=O)(=O)c2c(C)[nH]c(=O)[nH]c2=O)c1	1.58µM*	nt	nt	nt	nt	nt
Cc1ccc(CNc2nc(-c3cccs3)nc3ccccc23)cc1	14.1µM*	-6.7%	-10.0%	-11.5%	-1.9	-17.6%
O=C1OC(c2cc(I)c(O)c(I)c2)(c2cc(I)c(O)c(I)c2)c2ccccc21	11.2%	-10.4%	nt	nt	-2.5	-1.0%
NCC(=O)N[C@@H](CCCN=C(N)N)C(=O)NCC(=O)N[C@@H](CC(=O)O)C(=O)N[C@@H](CO)C(=O)O	-2.0%	-1.5%	nt	nt	nt	-0.9%
CCc1cc(-c2n[nH]c(C)c2-c2nc3ccccc3n2C)c(O)c(CN2CCN(C)CC2)c1O	-5.3%	-4.8%	-6.1%	8.91µM*	1.9	1.9%
CCc1cc(-c2oncc2-c2ccc(OC)cc2)c(O)cc1OC	-12.5%	-0.8%	nt	nt	nt	5.5%
Cc1c(NC(=O)C(=O)/C=C(\O)c2ccc(Cl)cc2)c(=O)n(-c2ccccc2)n1C	6.3%	3.8%	-3.0%	?	2.0	6.3%
O=C(Nc1cc(S(=O)(=O)N2CCOCC2)ccc1N1CCOCC1)c1cc(=O)[nH]c2ccccc12	4.4%	-17.5%	?	28.2µM*	-11.3	-7.1%
COc1cccc(CN(C)c2nc(-c3cccs3)nc3ccccc23)c1	1.58µM*	-2.7%	-12.1%	10.2%	-2.3	-9.0%
COc1ccc(Br)cc1CNc1ccc(N2CCOCC2)cc1	-6.8%	nt	nt	22.4µM*	nt	nt
Nc1[nH]nc2nc3ccccc3cc12	9.3%	-4.3%	-0.8%	?	-1.5	5.9%
N#Cc1c(Cl)cccc1N1CCCC1	21.6%	8.0%	6.5%	-11.5%	-8.7	6.2%
Brc1ccc(C=Nc2ccc(Nc3ccccc3)cc2)s1	-3.7%	-11.1%	2.0%	8.91µM*	19.0	1.4%
C[C@H]1Cc2c(COc3ccccc3)nc3c(c2CO1)CN(S(=O)(=O)c1ccc(C#N)cc1)CC3	-1.4%[12.8 µM]	-1.6%[17.4 µM]	nt	nt	8.3	-2.8%[17.5 µM]
CC1(C)Cc2c(c(-c3ccccc3)nc3[nH][nH]c(=O)c23)CO1	1.5%	-4.8%	-2.3%	5.01µM*	0.2	6.6%
COc1ccccc1C1(O)CCN(CCCn2c3ccccc3c3ccccc32)CC1	-9.7%	2.7%	nt	nt	nt	-8.3%
C[C@H](C(=O)OCO/N=[N+](\[O-])N1CCCC1)c1cccc2ccccc12	-3.4%	4.8%	nt	nt	nt	10.2%
COc1cc(SC)ccc1C(=O)N1CCN(c2ccc(O)cc2)CC1	-19.7%	1.9%	3.5%	3.98µM*	2.2	4.7%
Cc1ccc(-c2nc3ncccn3c2Nc2ccc3c(c2)OCCO3)cc1	-11.4%	-2.6%	-17.3%	?	-8.4	-10.0%
CC(C)=C1C(=O)NN(c2ccc(F)c(Cl)c2)C1=O	24.2%	0.8%	-0.9%	24.9µM*	2.6	-12.1%
COc1ccc2[nH]cc(CCNc3nc(-c4ccoc4)nc4ccccc34)c2c1	15.8µM*	-12.4%	nt	nt	-10.3	1.1%
SMILES	N370S GC mod	GAA spleen mod	GAA inh	GAA glycogen	GLA inh pH 4.5	aGal spleen mod
COC(=O)c1cc(NS(=O)(=O)c2cccc(Cl)c2)ccc1N1CCOCC1	1.9%	10.0%	nt	1.8%	-3.6	9.4%
CC(=O)Cc1cc(O)c2ccccc2c1OC(=O)c1ccccc1	-28.1%	-8.4%	?	8.91µM*	-17.8	7.1%
COC(=O)C1(C)C=C(Nc2ccc(OC)cc2)C(=O)N1c1ccc(OC)cc1 (configuration not stated)	0.0%	-6.6%	nt	nt	-4.2	9.5%
Cc1ccc(NC(=O)N2CCC(CN3CCCC3)CC2)c(C)c1	nt	nt	nt	10.1%[76.3 µM]	nt	nt
CCCCC/C=C\C\C=C/C=C/C=C/[C@@H](SC[C@H](NC(=O)CC[C@H](N)C(=O)O)C(=O)NCC(=O)O)[C@@H](O)CCCC(=O)O	-6.8%	5.5%	nt	nt	nt	-18.2%
FC(F)(F)c1ccccc1-c1nccc(NCc2ccccc2)n1	11.2µM*	12.7%	nt	nt	-0.4	0.7%
Cc1cc(C)cc(N2C(N)=NC(N)=NC2c2ccccc2F)c1 (configuration not stated)	15.8µM*	nt	nt	-12.1%	nt	nt
CCNc1ccc(S(=O)(=O)N(C)C)cc1NCC(=O)Nc1ccc(F)c(Cl)c1	7.94µM*	0.7%	-10.7%	10.3%	-22.8	2.0%
CSc1cccc(-n2cc(-c3ccc4c(c3)OCO4)[nH]c2=O)c1	-21.7%	-5.8%	-2.8%	35.2µM*	2.8	-16.7%
Cc1c(NC(C)C)c(=O)n(-c2ccccc2)n1C	-1.4%	-7.4%	nt	nt	-13.0	2.3%
O=c1cc(-c2ccc(O)c(O)c2)oc2ccccc12	-27.2%	0.6%	nt	nt	5.4	-8.9%
Cc1ccc(NCc2n[nH]c(=S)n2-c2cccc(Cl)c2)cc1	21.8%	-3.2%	1.2%	?	16.3	-7.1%
O=C1NN(c2ccc(Cl)c(Cl)c2)C(=O)/C1=C/c1cccc(OC(=O)c2cccs2)c1	7.4%	-8.9%	-2.3%	-20.8%	0.7	-1.5%
COc1cc(/C=N/Nc2ccccc2)ccc1O	-8.2%	nt	nt	?	nt	nt
CCOc1cc(/C=C2\SC(=O)N=C2N)ccc1O	-6.9%	-2.2%	-4.6%	-22.6%	-3.6	6.1%
O=C(O)c1ccccc1C(=O)NNc1ccc(Cl)cc1Cl	1.3%	2.1%	4.3%	15.8µM*	1.4	-5.9%
C(=N\Nc1nc2ccccc2[nH]1)/c1ccccc1	-26.9%	-14.5%	-1.6%	?	9.1	0.1%
NNC(=O)c1cc(-c2ccccc2)sc1N	-6.8%	0.6%	nt	5.01µM*	2.6	7.0%
Cc1ccc(-c2nc3ncccn3c2NC2CCCCC2)o1	-26.0%	-7.5%	-2.0%	28µM*	-1.8	-0.5%
CC(C)C(C)NC(=O)CSc1nc2scc(-c3ccco3)c2c(=O)n1-c1ccccc1 (configuration not stated)	1.12µM*	-18.8%	-9.4%	9.3%	-1.0	-3.8%
